Six molecules from PubChem BioAssay (Tox21) can be followed below.

The structures appear in SMILES notation. Unmarked numbers belong to inactive results. Results filed as inconclusive are left out. The source made the active and inactive calls. Unless noted, the call rests on the fitted dose curve.

Experiment [1] is described as follows: Nuclear factor erythroid 2-related factor 2/antioxidant responsive element (Nrf2/ARE) small molecule agonists: qHTS cell viability counter screen in human keratinocytes (AID 1919968; active means well fitted curve in the direction sought with a large enough effect in the repeat runs; an effect the other way counts as inactive or inconclusive; further: nearly all actives have a fitted effect of over 55% in size). The method, boiled down:
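In human HaCaT keratinocytes stably expressing an ARE-driven luciferase, compound exposure lasted 23 h at 37 C under 5% CO2. Viable cells are quantified with a protease-based fluorogenic reagent (CellTiter-Fluor) read 1 h after addition.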

Experiment [2] is described as follows: Nuclear factor erythroid 2-related factor 2/antioxidant responsive element (Nrf2/ARE) small molecule agonists: luciferase reporter gene qHTS assay in human keratinocytes (AID 1919969). Further: nearly all actives have a fitted effect of over 35% in size. Further: potency means the concentration at half of the fitted maximal effect.
Experiment [3] concerns the target Gonadotropin-releasing hormone receptor (Homo sapiens) (UniProt P30968). Nature of the experiment: Human gonadotropin-releasing hormone receptor (GnRHR) small molecule agonists, calcium flux assay in GnRHR-HEK293 cells (AID 1920063). Further: nearly all actives have a fitted effect of over 35% in size. Summed up: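 Intracellular calcium rise is the read-out: engineered human GnRHR HEK293 cells, dye-loaded, are exposed to DMSO-dissolved compounds and fluorescence at Ex/Em 480/540 is tracked for 3 min.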

The target of experiment [4] is KiSS-1 receptor (Homo sapiens) (UniProt Q969F8). Nature of the experiment: Human kisspeptin (KISS1R) small molecule agonists, calcium flux assay in KISS1R-HEK293 cells (AID 1920064; active means well fitted curve in the direction sought with a large enough effect in the repeat runs; an effect the other way counts as inactive or inconclusive). Summed up: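 Concentration-response testing used 15 concentrations in triplicate on human KISS1R-expressing HEK293 cells. Calcium-dependent fluorescence (Ex/Em 480/540) was followed kinetically for 3 min after compound transfer.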
Chain of KiSS-1 receptor (Homo sapiens) (Q969F8 whole entry, looked up): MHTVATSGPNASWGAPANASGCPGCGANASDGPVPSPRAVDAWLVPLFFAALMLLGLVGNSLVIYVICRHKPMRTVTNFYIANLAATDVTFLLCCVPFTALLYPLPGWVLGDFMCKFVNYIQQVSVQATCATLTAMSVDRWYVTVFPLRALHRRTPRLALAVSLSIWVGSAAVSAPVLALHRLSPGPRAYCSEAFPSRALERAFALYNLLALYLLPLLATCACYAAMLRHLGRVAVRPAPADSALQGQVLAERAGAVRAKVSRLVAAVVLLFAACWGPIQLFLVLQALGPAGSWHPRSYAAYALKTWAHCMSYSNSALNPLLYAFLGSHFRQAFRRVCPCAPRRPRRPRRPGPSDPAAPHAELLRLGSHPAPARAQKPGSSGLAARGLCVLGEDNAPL

The nature of experiment [5]: G protein-coupled receptor (GPCR) small molecule agonists, calcium flux assay: HEK293 wild type cell line counter screen (AID 1920065). Summed up:
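Fluorescence intensity signals activation. After overnight (18 h) culture and a 1 h calcium dye load at 37 C, compounds are added by pin tool and the plate read at 480/540 nm for 3 min in 1 s steps.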

Experiment [6] is described as follows: p53 small molecule agonists, cell-based qHTS assay with human liver microsomes (AID 1963577).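 Further: p53 response element beta-lactamase reporter cells with liver microsomes plus NADPH.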 Summed up: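 Steps: plate p53RE-bla cells, incubate 5 h at 37 C; add compound in DMSO; add microsomes (0.5 mg/mL final) and NADPH (0.5 mg/mL final); incubate 16 h at 37 C; add LiveBLAzer, 2 h RT; read fluorescence.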
Experiment [7] is described as follows: p53 small molecule agonists, cell-based qHTS assay with rat liver microsomes (AID 1963578). The method, boiled down: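 Metabolic activation is supplied by rat liver microsomes with NADPH (each 0.5 mg/mL final). p53RE-bla cells incubate with compound 16 h at 37 C; reporter activity is measured by LiveBLAzer fluorescence.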
A short description of experiment [8]: p53 small molecule agonists, cell-based qHTS assay with rat liver microsomes: qHTS cell viability counter screen (AID 1963580). Further: nearly all actives have a fitted effect of over 45% in size. The method, boiled down: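 Cytotoxicity counter screen: intracellular ATP measured by CellTiter-Glo luminescence in the same wells as the beta-lactamase reporter read, on HCT-116 p53RE-bla cells exposed 16 h at 37 C to compounds with rat liver microsomes and NADPH, each 0.5 mg/mL final.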

Experiment [9] is described as follows: p53 small molecule agonists, cell-based qHTS assay: qHTS cell viability counter screen (AID 1963581). Further: nearly all actives have a fitted effect of over 45% in size. The method, boiled down: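 Luminescence from CellTiter-Glo, reflecting ATP content, serves as the cytotoxicity measure; it is taken after the 2 h reporter substrate step in HCT-116 p53RE-bla cells dosed for 16 h at 37 C.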
Experiment [10] is described as follows: p53 small molecule agonists, cell-based qHTS assay (AID 1963582; active means well fitted activation curve with a large enough effect in the signal ratio in the repeat runs, not every such curve was filed as active; the % refers to the signal ratio). Summed up: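 After plating, p53RE-bla cells sat 5 h in the incubator; compounds or DMSO vehicle were pinned in; a 16 h incubation at 37 C followed; FRET substrate was added and, 2 h later at RT, fluorescence was measured.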
Experiment [11] concerns the target 5-hydroxytryptamine receptor 2A (Homo sapiens) (UniProt P28223). Nature of the experiment: 5-hydroxytryptamine receptor 2A (HTR2A) small molecule antagonists, cell-based qHTS assay (AID 1963586). Further: nearly all actives have a fitted effect of over 45% in size. Further: potency means the concentration at half of the fitted maximal effect. The method, boiled down: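 CHO cells stably expressing human HTR2A were plated for 18 h at 37 C, then loaded with calcium dye for 1 h. Compounds were preincubated 5 min at room temperature before DOI (4 nM solution) was added. Kinetic fluorescence was read for 3 min.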

Experiment [12] has the same target. Nature of the experiment: 5-hydroxytryptamine receptor 2A (HTR2A) small molecule agonists, cell-based qHTS assay (AID 1963587). Further: nearly all actives have a fitted effect of over 30% in size. The method, boiled down: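 CHO cells stably expressing human HTR2A, plated 18 h, loaded with calcium dye 1 h at 37 C. Agonist mode: compounds added and intracellular calcium fluorescence recorded kinetically for 2 min at 1 sec intervals.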

For experiment [13], the target named is Muscarinic acetylcholine receptor M1 (Homo sapiens) (UniProt P11229). The experiment in a line: Cholinergic receptor muscarinic 1 (CHRM1) small molecule agonists, cell-based qHTS assay (AID 1963589). Further: nearly all actives have a fitted effect of over 35% in size. The method, boiled down: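 Fluorescent calcium dye reports M1 activation in stably transfected CHO cells. Compounds, 15 concentrations, added after 1 h dye loading at 37 C; kinetic reading at 1 sec intervals.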
Chain of Muscarinic acetylcholine receptor M1 (Homo sapiens) (P11229 whole entry, looked up): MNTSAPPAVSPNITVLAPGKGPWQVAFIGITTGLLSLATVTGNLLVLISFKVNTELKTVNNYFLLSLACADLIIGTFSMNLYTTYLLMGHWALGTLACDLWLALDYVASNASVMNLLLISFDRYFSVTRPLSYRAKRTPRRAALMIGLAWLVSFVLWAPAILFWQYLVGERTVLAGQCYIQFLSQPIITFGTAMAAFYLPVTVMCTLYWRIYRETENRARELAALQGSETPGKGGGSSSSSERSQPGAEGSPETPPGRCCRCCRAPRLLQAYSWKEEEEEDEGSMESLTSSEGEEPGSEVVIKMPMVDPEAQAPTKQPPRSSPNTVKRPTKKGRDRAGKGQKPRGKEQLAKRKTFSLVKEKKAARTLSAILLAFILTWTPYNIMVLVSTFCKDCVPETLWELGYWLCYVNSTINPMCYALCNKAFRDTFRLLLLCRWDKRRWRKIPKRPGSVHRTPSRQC

The nature of experiment [14]: cAMP Responsive Elements (CRE) small molecule agonists, cell-based qHTS assay (AID 1963590). The method, boiled down:
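Compound exposure lasted 3 h at 37 C/5% CO2 in CRE-bla HEK 293T cells grown in assay medium with 10% dialyzed FBS and 25 mM HEPES. Reporter signal came from LiveBLAzer B/G FRET substrate, 2 h, room temperature.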

The nature of experiment [15]: cAMP Responsive Elements (CRE) small molecule antagonists, cell-based qHTS assay (AID 1963591; active means well fitted inhibition curve with a large enough effect in the signal ratio in the repeat runs, not every such curve was filed as active; the % refers to the signal ratio). Summed up:
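Stimulation used NKH477 at a final 0.25 uM for 3 h in compound-treated CRE-bla HEK293T cells, seeded 18 h beforehand. Reporter activity was measured with LiveBLAzer B/G FRET substrate after 2 h at room temperature.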

Experiment [16] deals with Beta-2 adrenergic receptor (Homo sapiens) (UniProt P07550). Nature of the experiment: Adrenergic beta2 receptor (ADRB2) small molecule antagonists, cell-based qHTS assay (AID 1963592). Further: series mostly up to about 92 µM; nearly all actives have a fitted effect of over 50% in size. Summed up:
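Assay format: CHO-ADRB2 cells, 18-20hr seeding at 37C/5% CO2, then compound plus 1nM isoproterenol agonist mix for 0.5hr RT. Homogeneous time-resolved fluorescence cAMP detection after 1hr, expressed as 665/615 nm ratio.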

Experiment [17] deals with D(2) dopamine receptor (Homo sapiens) (UniProt P14416). Nature of the experiment: Dopamine D2 receptor (DRD2) small molecule agonists, cell-based qHTS assay (AID 1963594). Further: nearly all actives have a fitted effect of over 35% in size. Summed up: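 HEK293 cells stably expressing human DRD2, pre-treated with PDE inhibitor Ro20-1724 (0.1 mM final) and compound 10 min at room temperature, then stimulated with NKH477 (200nM […]) for 30 min. cAMP read by HTRF (665/620 nm).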
Chain of D(2) dopamine receptor (Homo sapiens) (P14416 whole entry, looked up): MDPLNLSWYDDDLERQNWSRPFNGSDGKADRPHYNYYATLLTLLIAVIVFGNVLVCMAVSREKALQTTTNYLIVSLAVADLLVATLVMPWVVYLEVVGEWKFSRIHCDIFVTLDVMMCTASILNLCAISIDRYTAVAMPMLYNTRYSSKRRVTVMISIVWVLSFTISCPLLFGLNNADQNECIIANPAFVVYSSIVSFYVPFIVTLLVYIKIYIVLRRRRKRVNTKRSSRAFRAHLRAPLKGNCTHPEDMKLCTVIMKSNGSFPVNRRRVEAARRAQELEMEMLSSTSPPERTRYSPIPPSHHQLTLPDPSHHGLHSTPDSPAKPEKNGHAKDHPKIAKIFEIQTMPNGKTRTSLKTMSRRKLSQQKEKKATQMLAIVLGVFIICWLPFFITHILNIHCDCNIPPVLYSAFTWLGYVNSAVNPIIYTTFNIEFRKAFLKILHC

Experiment [18] shares this target. The experiment in a line: Dopamine D2 receptor (DRD2) small molecule antagonists, cell-based qHTS assay (AID 1963595; active means well fitted inhibition curve with a large enough effect in the signal ratio in the repeat runs, with a control signal flat; the % refers to the signal ratio). The method, boiled down:
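Human DRD2 antagonist qHTS measuring cAMP by HTRF. The cells are exposed to compound for 10 min, then to NKH477 (200 nM) and quinpirole (12 nM) for 30 min at RT, with Ro20-1724 (0.1 mM) present throughout.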

Experiment [19] concerns the target Muscarinic acetylcholine receptor M1 (Homo sapiens) (UniProt P11229). The experiment in a line: Cholinergic receptor muscarinic 1 (CHRM1) small molecule antagonists, cell-based qHTS assay (AID 1963588). Further: nearly all actives have a fitted effect of over 40% in size. Summed up:
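Compounds were tested at 15 concentrations in three independent runs. Dye-loaded CHRM1-CHO cells were exposed 5 min at room temperature before stimulation by acetylcholine added at 50nM. Intracellular calcium was read kinetically on FDSS for 3 min.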
On the % scale 0 is the no-effect control and ±100 the full control effect.

Chain of Beta-2 adrenergic receptor (Homo sapiens) (P07550 whole entry, looked up): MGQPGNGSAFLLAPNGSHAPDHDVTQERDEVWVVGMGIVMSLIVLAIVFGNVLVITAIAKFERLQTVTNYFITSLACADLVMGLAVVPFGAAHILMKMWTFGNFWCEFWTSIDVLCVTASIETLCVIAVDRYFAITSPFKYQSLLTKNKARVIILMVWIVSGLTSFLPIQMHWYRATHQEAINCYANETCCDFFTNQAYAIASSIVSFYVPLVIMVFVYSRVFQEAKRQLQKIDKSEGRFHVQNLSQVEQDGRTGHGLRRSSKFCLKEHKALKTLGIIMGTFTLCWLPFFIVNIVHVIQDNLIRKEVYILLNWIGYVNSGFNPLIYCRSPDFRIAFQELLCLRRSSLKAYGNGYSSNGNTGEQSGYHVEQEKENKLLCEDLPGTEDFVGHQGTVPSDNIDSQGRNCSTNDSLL
Chain of 5-hydroxytryptamine receptor 2A (Homo sapiens) (P28223 whole entry, looked up): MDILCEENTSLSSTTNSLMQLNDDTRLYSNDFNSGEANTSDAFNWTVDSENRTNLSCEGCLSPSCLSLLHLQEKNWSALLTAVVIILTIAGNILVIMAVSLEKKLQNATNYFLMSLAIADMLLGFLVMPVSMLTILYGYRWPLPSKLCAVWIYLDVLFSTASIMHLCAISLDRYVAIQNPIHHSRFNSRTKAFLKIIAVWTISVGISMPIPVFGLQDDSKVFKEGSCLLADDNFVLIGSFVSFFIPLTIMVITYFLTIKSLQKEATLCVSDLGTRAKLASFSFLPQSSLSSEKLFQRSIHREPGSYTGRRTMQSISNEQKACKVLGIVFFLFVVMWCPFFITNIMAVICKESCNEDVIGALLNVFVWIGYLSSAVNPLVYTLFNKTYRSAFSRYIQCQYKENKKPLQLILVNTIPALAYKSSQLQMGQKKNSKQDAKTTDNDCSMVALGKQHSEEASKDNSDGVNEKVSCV
Chain of Gonadotropin-releasing hormone receptor (Homo sapiens) (P30968 whole entry, looked up): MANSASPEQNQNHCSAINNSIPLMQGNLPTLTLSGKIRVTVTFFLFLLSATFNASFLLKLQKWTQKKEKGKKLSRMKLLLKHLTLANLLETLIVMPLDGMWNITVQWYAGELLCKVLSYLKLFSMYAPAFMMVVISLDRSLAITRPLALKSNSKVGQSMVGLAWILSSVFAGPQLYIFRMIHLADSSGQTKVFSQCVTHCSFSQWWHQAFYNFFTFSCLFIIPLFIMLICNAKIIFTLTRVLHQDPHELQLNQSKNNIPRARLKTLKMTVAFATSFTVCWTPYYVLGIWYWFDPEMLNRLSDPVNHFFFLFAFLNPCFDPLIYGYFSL

On to `O=C(CCN1CCN2CCCC2C1)N1c2ccccc2Sc2ccc(Cl)cc21` (configuration not stated), for which the activity change, negative = cytotoxicity was -13.5% [at 19 µM] in experiment [1], 2.61% [at 13.5 µM] in experiment [8] and -8.91% [at 13.5 µM] in experiment [9]. The activity, positive = activation in experiment [2] was -8.3% [at 19 µM]. Also, in [3], the activity change is 0.23% [at 11.8 µM, active compounds read high]. Besides, the activation was -1.39% [at 15.8 µM] in [4]; 0.367% [at 11.8 µM] in experiment [5]; -1.04% [at 13.5 µM] in experiment [6]; 1.06% [at 13.6 µM] in [7]; -0.768% [at 13.5 µM] in experiment [10]; -9.57% [at 15.9 µM] in [12]. Also, the results for the activation in experiment [13], in experiment [14] and in [17] were 0.0294% [at 15.8 µM], 0.0795% [at 19 µM] and -31% [at 19 µM], respectively. In experiment [11], the Potency is 8.94 µM (active). Besides, the results for the activity change, negative = inhibition in [15], in [16] and in [18] were -4.08% [at 18.9 µM], 0.603% [at 19 µM] and -8.25% [at 18.9 µM], respectively.

On to `CCOCCn1c(C2CCN(CCc3ccc(C(C)(C)C(=O)O)cc3)CC2)nc2ccccc21`, for which the Potency result in [1], in experiment [2], in experiment [3], in experiment [6], in experiment [7] and in [8] was “inactive” in each case. Further, the Potency result in experiment [9], in experiment [10], in experiment [11], in experiment [13], in [14] and in experiment [15] was “inactive” each time. Moreover, the Potency result in [16] and in [17] was “inactive” throughout. Further, the result in experiment [4] and in experiment [5] was inactive.

On to `Cc1ccc(OC(=O)c2ccccc2O)cc1`, for which the Potency result in experiment [1], in experiment [2], in experiment [3], in [6], in [7] and in experiment [8] was “inactive” in each case. For the same molecule, the Potency entry in [9], in experiment [10], in experiment [11], in experiment [12], in experiment [19] and in [13] was “inactive” throughout. In addition, the Potency entry in experiment [16], in [17] and in experiment [18] was “inactive” throughout. In addition, the result in experiment [4] and in [5] was inactive.

`CC(C)(C)C1=CC(=O)C(C(C)(C)C)=CC1=O`: the Potency entry in experiment [1], in experiment [3], in experiment [6], in experiment [7], in experiment [8] and in experiment [9] was “inactive” throughout. Also, the Potency entry in [10], in [11], in [19], in [13], in experiment [14] and in [15] was “inactive” each time. Also, the Potency entry in experiment [16], in [17] and in [18] was “inactive” throughout. Also, in [2], the Potency was 26.6 µM (active). For the same molecule, the result in [4] and in experiment [5] was inactive.

As to `CCN(CC)CC(=O)Nc1c(C)cccc1C(=O)OC`, the Potency result in experiment [1], in [2], in experiment [3], in experiment [6], in [7] and in experiment [8] was “inactive” each time. The Potency entry in experiment [9], in experiment [10], in experiment [11], in experiment [19], in experiment [13] and in experiment [14] was “inactive” each time. Further, the Potency entry in experiment [15], in experiment [16] and in experiment [18] was “inactive” in each case. In addition, the result in experiment [4] and in [5] was inactive.

In the case of `CC(C)CC(C)CC(C)CC(C)COC(=O)c1ccccc1C(=O)OCC(C)CC(C)CC(C)CC(C)C` (configuration not stated), the Potency result in experiment [1], in experiment [2], in experiment [3], in [6], in experiment [7] and in experiment [8] was “inactive” each time. The Potency result in experiment [9], in [10], in [11], in experiment [12], in experiment [13] and in [14] was “inactive” in each case. The Potency entry in [16] and in experiment [18] was “inactive” in each case. The outcome in experiment [4] and in experiment [5] was inactive.
